Test results from PubChem BioAssay (NCATS).
Records with an inconclusive call do not appear. Activity calls are given as the source filed them. Calls come from the whole dose curve; as a rule, active = well fitted curve in the direction sought with a large enough effect; inconclusive = small, poorly fitted or top-dose-only effect, or another doubt; inactive = no such curve, though single readings can be large; an effect the other way counts as inactive or inconclusive.

Tests used:
[1] = Quantitative High-Throughput drug screen in 47 multiple myeloma cell lines against the NCATS MIPE library collection: FR4_PLB cell viability assay (AID 1918924; note: nearly all actives have a fitted effect of over 35% in size; note: potency is the fitted concentration of half-maximal effect)
Method in brief: (§1)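 Inhibition of cell viability is measured here. Each line was plated at 500 cells per well, treated with MIPE 4.0 drugs, kept 48 hours at 37C, then assayed for ATP content by CellTiter-Glo luminescence.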

[2] = Quantitative High-Throughput drug screen in 47 multiple myeloma cell lines against the NCATS MIPE library collection: Delta47_JCRB cell viability assay (AID 1918925; note: nearly all actives have a fitted effect of over 45% in size; note: potency is the fitted concentration of half-maximal effect)
Method in brief: (§2)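 qHTS of the MIPE 4.0 collection: 500 myeloma cells/well, 48 h drug exposure at 37C in 5% CO2, then CellTiter-Glo for 5 min at room temperature before luminescence reading.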

[3] = Quantitative High-Throughput drug screen in 47 multiple myeloma cell lines against the NCATS MIPE library collection: EJM_DSMZ cell viability assay (AID 1918926; note: nearly all actives have a fitted effect of over 30% in size; note: potency is the fitted concentration of half-maximal effect)
Method in brief: as §2

[4] = Quantitative High-Throughput drug screen in 47 multiple myeloma cell lines against the NCATS MIPE library collection: ARP1_JJKsccF8 cell viability assay (AID 1918928; note: nearly all actives have a fitted effect of over 40% in size; note: potency is the fitted concentration of half-maximal effect)
Method in brief: (§3)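 Here, 48 h treatment with MIPE 4.0 agents at 37 °C preceded an ATP luminescence read. Plating density was 500 cells per well.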

[5] = Quantitative High-Throughput drug screen in 47 multiple myeloma cell lines against the NCATS MIPE library collection: ARD_JJKsccE7 cell viability assay (AID 1918929; note: potency is the fitted concentration of half-maximal effect)
Method in brief: as §2

[6] = Quantitative High-Throughput drug screen in 47 multiple myeloma cell lines against the NCATS MIPE library collection: Karpas620_DSMZ cell viability assay (AID 1918959); note: nearly all actives have a fitted effect of over 30% in size; note: potency is the fitted concentration of half-maximal effect
Method in brief: as §1

[7] = Quantitative High-Throughput drug screen in 47 multiple myeloma cell lines against the NCATS MIPE library collection: AMO1_DSMZ cell viability assay (AID 1918927; note: nearly all actives have a fitted effect of over 30% in size; note: potency is the fitted concentration of half-maximal effect)
Method in brief: as §2

[8] = Quantitative High-Throughput drug screen in 47 multiple myeloma cell lines against the NCATS MIPE library collection: KMM1_JCRB cell viability assay (AID 1918960); note: nearly all actives have a fitted effect of over 30% in size; note: potency is the fitted concentration of half-maximal effect
Method in brief: as §3

[9] = test system: Nanoluciferase (engineered Oplophorus gracilirostris luciferase); assay: Primary Nanoluciferase (NLuc) qHTS assay for identification of artifact compounds. (AID 1845222);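 note: NLuc secreted into diluted conditioned medium of S16 cells; series mostly up to about 54 µM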
Method in brief: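 qHTS format, against NLuc in S16 cell-conditioned medium. Nano-Glo substrate 1:100 was added after 15 min at room temperature. Luminescence was taken after a further 5 min.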

[10] = Primary redox qHTS assay for identification of artifact compounds. (AID 1845223)
Method in brief: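 Amplex Red (25 uM) and HRP (250 mU/mL) in HBSS, with compounds for 15 min, then 250 uM DTT for 30 min, room temperature, dark. Fluorescence 525/598 nm read; normalized to DMSO and 10 uM DA3003; Hill fit.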

Measured: Potency

Cc1cc(C(C)(C)C)cc(C)c1CC1=NCCN1
inactive: [1] | [2] | [3] | [4] | [5] | [6]

O=C1c2c(O)ccc(O)c2C(=O)c2c(NCCNCCO)ccc(NCCNCCO)c21
active: [1] 1.66 µM | [2] 0.132 µM | [3] 0.833 µM | [7] 0.935 µM | [4] 0.469 µM | [5] 20.9 µM | [8] 4.18 µM

CN(C)CCOC(c1ccccc1)c1ccccc1
active: [2] 8.33 µM
inactive: [1] | [3] | [7] | [4] | [8]

CNCCCC12CCC(c3ccccc31)c1ccccc12
inactive: [9] | [10]
active: [1] 20.9 µM | [2] 18.7 µM | [7] 23.5 µM | [4] 20.9 µM | [6] 26.4 µM | [8] 20.9 µM

Cc1ccc(C(=O)Nc2ccc(S(=O)(=O)O)c3cc(S(=O)(=O)O)cc(S(=O)(=O)O)c23)cc1NC(=O)c1cccc(NC(=O)Nc2cccc(C(=O)Nc3cc(C(=O)Nc4ccc(S(=O)(=O)O)c5cc(S(=O)(=O)O)cc(S(=O)(=O)O)c45)ccc3C)c2)c1
inactive: [1] | [2] | [3] | [4] | [5] | [6]

CC#C[C@]1(O)CC[C@H]2[C@@H]3CCC4=CC(=O)CCC4=C3[C@@H](c3ccc(N(C)C)cc3)C[C@@]21C
active: [1] 1.66 µM | [2] 0.59 µM | [3] 1.32 µM | [7] 0.743 µM | [4] 1.05 µM | [5] 2.64 µM | [8] 1.05 µM

CN(C)CCCN1c2ccccc2CCc2ccc(Cl)cc21
active: [1] 1.18 µM | [2] 1.18 µM | [3] 0.264 µM | [7] 1.05 µM | [5] 8.33 µM | [8] 11.8 µM

CC(C)C(=O)Nc1ccc([N+](=O)[O-])c(C(F)(F)F)c1
inactive: [1] | [4]
active: [2] 3.32 µM | [3] 1.48 µM | [7] 4.69 µM | [5] 18.7 µM | [8] 18.7 µM

NC(=O)OCC(COC(N)=O)c1ccccc1
not listed: [6] | [9] | [10]
inactive: all other assays above

CN(C)C(=N)N=C(N)N
inactive: [1] | [2] | [3] | [7] | [5] | [8]

CC(=O)OCC(CCn1cnc2cnc(N)nc21)COC(C)=O
inactive: [1] | [2] | [3] | [7] | [4] | [5]

O=C(Nc1ccc([N+](=O)[O-])cc1Cl)c1cc(Cl)ccc1O
active: [1] 2.09 µM | [2] 1.32 µM | [3] 1.87 µM | [4] 1.66 µM | [5] 0.526 µM | [8] 0.235 µM

NC12CC3CC(CC(C3)C1)C2
inactive: [1]
active: [2] 16.6 µM

CS(=O)(=O)CCNCc1ccc(-c2ccc3ncnc(Nc4ccc(OCc5cccc(F)c5)c(Cl)c4)c3c2)o1
inactive: [10]
active: [1] 14.8 µM | [2] 0.235 µM | [3] 0.0235 µM | [7] 2.35 µM | [5] 6.62 µM | [8] 13.2 µM

Nc1nnc(-c2cccc(Cl)c2Cl)c(N)n1
active: [2] 23.5 µM
inactive: [1] | [3] | [4]

NC(=O)NO
active: [1] 3.32 µM | [2] 2.35 µM | [3] 0.526 µM | [7] 4.69 µM | [4] 2.96 µM | [5] 0.235 µM | [6] 3.72 µM | [8] 0.235 µM

CC1(C)O[C@H]2CC(=O)OC[C@]23[C@H]2CC[C@@]4(C)[C@H](c5ccoc5)OC(=O)[C@H]5O[C@]54[C@]2(C)C(=O)C[C@@H]13
not listed: [2] | [6] | [10]
inactive: all other assays above

Cn1cnc2c1c(=O)[nH]c(=O)n2C
active: [1] 26.4 µM | [2] 14.8 µM | [3] 20.9 µM | [4] 14.8 µM | [5] 7.43 µM | [6] 7.43 µM | [8] 7.43 µM

O=C(c1ccc(F)cc1)C1CCN(CCn2c(=O)[nH]c3ccccc3c2=O)CC1
not listed: [2] | [5] | [7]
inactive: all other assays above

CN1CCC(=C2c3ccccc3CC(=O)c3sccc32)CC1
inactive: [1] | [4] | [5]
active: [2] 8.33 µM | [3] 20.9 µM | [7] 16.6 µM

Cc1ccc(-c2cc(C(F)(F)F)nn2-c2ccc(S(N)(=O)=O)cc2)cc1
active: [2] 16.6 µM
not listed: [6] | [7]
inactive: all other assays above

CCOC(=O)Nc1ccc(NCc2ccc(F)cc2)nc1N
inactive: [1] | [2] | [3] | [4]
active: [7] 18.7 µM | [5] 18.7 µM

CC[C@@]1(O)C(=O)OCc2c1cc1n(c2=O)Cc2cc3c(CN(C)C)c(O)ccc3nc2-1
active: [1] 2.64 µM | [2] 0.469 µM | [3] 0.935 µM | [7] 0.264 µM | [4] 2.96 µM | [5] 2.64 µM | [8] 1.32 µM
inactive: [9] | [10]

CN1C2CCC1CC(OC(=O)C(CO)c1ccccc1)C2 (stereo not drawn)
inactive: [1] | [2] | [3] | [4] | [5] | [8]

CCOC(=O)C(C)(C)Oc1ccc(Cl)cc1
inactive: [1] | [2] | [3] | [4] | [6] | [8]

CC(C)(C)C(=O)Oc1ccc(S(=O)(=O)Nc2ccccc2C(=O)NCC(=O)O)cc1
inactive: [1] | [7] | [4] | [5]

CC(CCc1ccc(O)cc1)NCCc1ccc(O)c(O)c1 (stereo not drawn)
active: [1] 23.5 µM | [3] 20.9 µM | [7] 18.7 µM | [4] 20.9 µM | [5] 16.6 µM | [6] 13.2 µM | [8] 29.6 µM

CN(C)C(=O)C(CCN1CCC(O)(c2ccc(Cl)cc2)CC1)(c1ccccc1)c1ccccc1
inactive: [7] | [5]
active: [1] 20.9 µM | [2] 20.9 µM

NCCc1cnc[nH]1
inactive: [1] | [4] | [5] | [8]
active: [3] 14.8 µM | [6] 0.0148 µM

OCCN1CCN(CCCN2c3ccccc3Sc3ccc(C(F)(F)F)cc32)CC1
active: [1] 23.5 µM | [2] 18.7 µM | [7] 18.7 µM | [4] 18.7 µM | [6] 18.7 µM | [8] 20.9 µM

O=C(CCCN1CCC(O)(c2ccc(Cl)cc2)CC1)c1ccc(F)cc1
active: [4] 23.5 µM | [5] 16.6 µM | [6] 20.9 µM
inactive: [1] | [3]

CC(C)NCC(O)COc1ccc(CCOCC2CC2)cc1 (stereo not drawn)
inactive: [1] | [2] | [8]

Nc1c2c(nc3ccccc13)CCCC2
inactive: [1] | [3] | [5] | [6] | [8]

C[C@@H]1CC(=O)NN=C1c1ccc(NN=C(C#N)C#N)cc1
inactive: [5] | [8]
active: [1] 23.5 µM | [2] 18.7 µM | [4] 23.5 µM

COc1ccccc1OCC(O)CN1CCN(CC(=O)Nc2c(C)cccc2C)CC1 (stereo not drawn)
inactive: [1] | [3] | [7] | [4] | [5] | [8]

CCCCc1oc2ccccc2c1C(=O)c1cc(I)c(OCCN(CC)CC)c(I)c1
active: [1] 26.4 µM | [2] 13.2 µM | [5] 18.7 µM | [8] 6.62 µM

Clc1ccc2nsnc2c1NC1=NCCN1
inactive: [1] | [3] | [8]

CN(C)c1nc(N(C)C)nc(N(C)C)n1
inactive: [1] | [2] | [3] | [5] | [8]

CN1CCN(CCCN2c3ccccc3Sc3ccc(Cl)cc32)CC1
active: [1] 23.5 µM | [2] 18.7 µM | [3] 23.5 µM | [4] 20.9 µM | [5] 16.6 µM | [8] 16.6 µM

CC(C)(Oc1ccc(C2CC2(Cl)Cl)cc1)C(=O)O (stereo not drawn)
inactive: [1] | [3] | [5]

NCCS(=O)(=O)O
inactive: [1] | [2] | [3] | [4] | [5] | [8]

CC(C(=O)O)c1cccc(C(=O)c2ccccc2)c1 (stereo not drawn)
active: [2] 20.9 µM
inactive: [1] | [8]

Cc1cn([C@H]2C[C@H](N=[N+]=[N-])[C@@H](CO)O2)c(=O)[nH]c1=O
active: [3] 7.43 µM
not listed: [2] | [9] | [10]
inactive: all other assays above

CN1CCN(C2=Nc3cc(Cl)ccc3Nc3ccccc32)CC1
active: [2] 20.9 µM | [8] 16.6 µM
inactive: [1] | [3] | [4]

CN(Cc1cnc2nc(N)nc(N)c2n1)c1ccc(C(=O)N[C@@H](CCC(=O)O)C(=O)O)cc1
inactive: [6]
active: [1] 37.2 µM | [4] 0.0332 µM

Nc1ccn([C@H]2CC[C@@H](CO)O2)c(=O)n1
inactive: [1] | [2] | [4] | [5] | [6] | [8]

Nc1nc2c(ncn2COC(CO)CO)c(=O)[nH]1
active: [1] 26.4 µM | [2] 18.7 µM | [3] 14.8 µM | [5] 4.18 µM | [8] 6.62 µM

CCCNCC(O)COc1ccccc1C(=O)CCc1ccccc1 (stereo not drawn)
inactive: [1] | [4]

COc1ccc(C2CNC(=O)C2)cc1OC1CCCC1 (stereo not drawn)
inactive: [1] | [3] | [4] | [5] | [6]

COc1nc(C)nc(Cl)c1NC1=NCCN1
active: [2] 11.8 µM
inactive: [1] | [4] | [5]

Cn1ccc2cc3c(cc21)CCN3C(=O)Nc1cccnc1
inactive: [1] | [3] | [4]
active: [7] 23.5 µM

COc1cc2c(c(OC)c1OC)-c1ccc(OC)c(=O)cc1[C@@H](NC(C)=O)CC2
inactive: [1] | [3] | [5] | [8]

CCN1CCCC1CNC(=O)c1cc(S(=O)(=O)CC)c(N)cc1OC (stereo not drawn)
inactive: [1] | [2] | [3] | [4] | [6] | [8]

COc1ccc2c(c1)c(CC(=O)O)c(C)n2C(=O)c1ccc(Cl)cc1
active: [2] 16.6 µM
inactive: [1] | [4] | [6] | [8]
